Structures can show the parent of a compound that is named as a salt. Unmarked numbers belong to inactive results.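 How the source made its calls: active = normalised median growth AUC below 0.1 of DMSO control; inactive = AUC 0.1 or higher.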

The source of these data is the supplement of paper PMC12350171.
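Further: active when median AUC fell below 0.1.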

In one assay the test system is P. vulgatus WT. Put plainly: growth AUC normalised to DMSO control (median) (fraction of control); higher = less growth inhibition, active = hit call of the paper. The following applies: 20 µM. In short, it runs like this: (§1)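 In 96-well plates of mGAM seeded at OD578 0.01, strains that had been passaged twice overnight without oxygen were exposed to approved-drug library compounds at 20 μM with 1% DMSO. Hourly OD578 readings were taken for 24 h in an anaerobic incubator. The trapezoidal-rule area under the curve, with curves truncated at entry into stationary phase, was expressed relative to same-plate vehicle wells as the median of three biological replicates.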
For `CCOC(=O)[C@H](CCc1ccccc1)N[C@@H](C)C(=O)N(CC(=O)O)C1Cc2ccccc2C1` [Delapril Hydrochloride], the “growth AUC normalised to DMSO control” value was 0.999.

For `Cc1nc(C)c(Cl)c(O)c1Cl` [Clopidol], the “growth AUC normalised to DMSO control” value is 0.991.

`CC1=C(C)C(=O)C(C(CCCCCC(=O)O)c2ccccc2)=C(C)C1=O` (stereo unspecified) [Seratrodast]: the “growth AUC normalised to DMSO control” value is 0.967.

As for `N[C@@H](C(=O)N[C@@H]1C(=O)N2C(C(=O)O)=C(Cl)CC[C@H]12)c1ccccc1` [Loracarbef], the “growth AUC normalised to DMSO control” value is 0.00996 (active).

Turning to `Nc1nc2[nH]cc(CCc3ccc(C(=O)N[C@@H](CCC(=O)O)C(=O)O)cc3)c2c(=O)[nH]1` [Pemetrexed disodium], the “growth AUC normalised to DMSO control” value was 1.04.

In the case of `NC(N)=Nc1nc(CSCCN/C=N/S(=O)(=O)c2ccc(Br)cc2)cs1` [Ebrotidine], the “growth AUC normalised to DMSO control” value is 1.01.

On to `O=P(O)(O)C(O)(Cn1ccnc1)P(=O)(O)O` [Zoledronic acid hydrate], for which the “growth AUC normalised to DMSO control” value was 0.988.

Turning to `CCOC(=O)OC(C)OC1=C(C(=O)Nc2ccccn2)N(C)S(=O)(=O)c2ccccc21` (stereo unspecified) [Ampiroxicam], the “growth AUC normalised to DMSO control” value is 0.988.

On to `C[N+](C)(C)C[C@H](O)CC(=O)[O-]` [Levocarnitine], for which the “growth AUC normalised to DMSO control” value was 1.04.

In the case of `C[C@H]1COc2c(N3CCN(C)CC3)c(F)cc3c(=O)c(C(=O)O)cn1c23` [Levofloxacin], the “growth AUC normalised to DMSO control” value is 0.0149 (active).

On to `CCCCCCCCCCCCCCCCCCCCCC(=O)Nc1ccn([C@@H]2O[C@H](CO)[C@@H](O)[C@@H]2O)c(=O)n1` [Enocitabine], for which the “growth AUC normalised to DMSO control” value is 1.04.

For `CC(C(=O)O)c1ccc(CC2CCCC2=O)cc1` (stereo unspecified) [Loxoprofen], the “growth AUC normalised to DMSO control” value was 1.01.

As to `COc1c(-c2ccc3cc(NS(C)(=O)=O)ccc3c2)cc(-n2ccc(=O)[nH]c2=O)cc1C(C)(C)C` [Dasabuvir], the “growth AUC normalised to DMSO control” value is 0.827.

Take `CCc1ccc(C(=O)C(C)CN2CCCCC2)cc1` (stereo unspecified) [Eperisone Hydrochloride]: the “growth AUC normalised to DMSO control” value is 1.04.

For `CC(C)(C)c1ccc(C(=O)CCCN2CCC(OC(c3ccccc3)c3ccccc3)CC2)cc1` [Ebastine], the “growth AUC normalised to DMSO control” value was 1.01.

On to `O=C1CC[C@@H](C(=O)N2CSC[C@H]2C(=O)O)N1` [Pidotimod], for which the “growth AUC normalised to DMSO control” value was 0.993.

Another assay has as its system S. enterica typhimurium WT. The description is as above. The following applies: 20 µM. In short, it runs like this:
as §1
Take `CN(C)CCCN1c2ccccc2[S+]([O-])c2ccc(Cl)cc21` (stereo unspecified) [Chlorpromazine Sulfoxide]: the “growth AUC normalised to DMSO control” value is 0.995.

As for `Nc1c2ccccc2nc2ccccc12` [Aminacrine], the “growth AUC normalised to DMSO control” value was 0.902.

Regarding `Cc1ccc(=O)n(-c2ccccc2)c1` [Pirfenidone], the “growth AUC normalised to DMSO control” value was 1.

With `O=C1Nc2ccccc2C1(c1ccc(O)cc1)c1ccc(O)cc1` [Oxyphenisatin], the “growth AUC normalised to DMSO control” value is 0.994.

For `Nc1ccc2cc3ccc(N)cc3nc2c1` [Proflavine hemisulfate], the “growth AUC normalised to DMSO control” value was 0.955.

Consider `CS(=O)(=O)c1ccc([C@@H](O)[C@@H](CF)NC(=O)C(Cl)Cl)cc1` [Florfenicol], for which the “growth AUC normalised to DMSO control” value is 0.00248 (active).

As for `CC(=O)Nc1ccccc1` [Acetanilide], the “growth AUC normalised to DMSO control” value is 0.997.

In the case of `N[C@@H](CCC(=O)N[C@@H](CS)C(=O)NCC(=O)O)C(=O)O` [Glutathione], the “growth AUC normalised to DMSO control” value was 1.

`NC(=O)Cc1cccc(C(=O)c2ccccc2)c1N` [Nepafenac]: the “growth AUC normalised to DMSO control” value was 0.996.

In the case of `OC(CNCC(O)C1CCc2cc(F)ccc2O1)C1CCc2cc(F)ccc2O1` (stereo unspecified) [Nebivolol hydrochloride], the “growth AUC normalised to DMSO control” value is 0.998.

Turning to `C=C1CC[C@H](O)C/C1=C/C=C1\CCC[C@]2(C)[C@@H]([C@H](C)CCCC(C)C)CC[C@@H]12` [Cholecalciferol], the “growth AUC normalised to DMSO control” value is 0.999.

On to `O=C(O)Cc1csc(-c2ccc(Cl)cc2)n1` [Fenclozic acid], for which the “growth AUC normalised to DMSO control” value is 1.01.

On to `CCCCCNC(=N)N/N=C/c1c[nH]c2ccc(OC)cc12` [Tegaserod maleate], for which the “growth AUC normalised to DMSO control” value is 0.994.

With `CN(CCCN1c2ccccc2CCc2ccccc21)CC(=O)c1ccc(Cl)cc1` [Lofepramine], the “growth AUC normalised to DMSO control” value is 0.985.

Consider `CCN(CC)C(=O)C1(c2ccccc2)CC1CN` (stereo unspecified) [Milnacipran hydrochloride], for which the “growth AUC normalised to DMSO control” value is 0.999.

Turning to `Nc1ccc(S(=O)(=O)Nc2ccc(Cl)nn2)cc1` [Sulfachloropyridazine], the “growth AUC normalised to DMSO control” value was 0.965.

For the compound `O=C1[C@H]2CCCC[C@H]2C(=O)N1CCCCN1CCN(c2nsc3ccccc23)CC1` [Perospirone hydrochloride], the “growth AUC normalised to DMSO control” value was 0.998.

For the compound `O=c1[nH]c(=O)n([C@H]2C[C@H](O)[C@@H](CO)O2)cc1/C=C/Br` [Brivudine], the “growth AUC normalised to DMSO control” value was 1.

As to `CCC(=O)c1c(O)cc(O)cc1O` [Flopropione], the “growth AUC normalised to DMSO control” value is 0.999.

With `O=C1OC(c2ccc(O)cc2)(c2ccc(O)cc2)c2ccccc21` [Phenolphthalein], the “growth AUC normalised to DMSO control” value was 1.02.

Regarding `NC(=O)[C@@H]1CCCN1C(=O)[C@H](Cc1c[nH]cn1)NC(=O)[C@@H]1CCC(=O)N1` [Thyrotropin-Releasing Hormone], the “growth AUC normalised to DMSO control” value is 0.996.

`CC[C@H](C)[C@H](NC(=O)[C@H](Cc1ccc(O)cc1)NC(=O)[C@@H](NC(=O)[C@H](CCCN=C(N)N)NC(=O)[C@@H](N)CC(=O)O)C(C)C)C(=O)N[C@@H](Cc1cnc[nH]1)C(=O)N1CCC[C@H]1C(=O)N[C@@H](Cc1ccccc1)C(=O)O` [Angiotensin II (Human) Trifluoroacetic acid salt]: the “growth AUC normalised to DMSO control” value is 0.997.

As for `CC(=O)Nc1cccc(O)c1` [Metacetamol], the “growth AUC normalised to DMSO control” value was 1.

On to `CC(C)c1ccc2oc3nc(N)c(C(=O)O)cc3c(=O)c2c1` [Amlexanox], for which the “growth AUC normalised to DMSO control” value is 0.996.

In the case of `CCOC(=O)[C@H](CCc1ccccc1)N[C@@H](C)C(=O)N(CC(=O)O)C1Cc2ccccc2C1` [Delapril Hydrochloride], the “growth AUC normalised to DMSO control” value is 1.

In the case of `Cc1nc(C)c(Cl)c(O)c1Cl` [Clopidol], the “growth AUC normalised to DMSO control” value was 1.01.

Consider `CC1=C(C)C(=O)C(C(CCCCCC(=O)O)c2ccccc2)=C(C)C1=O` (stereo unspecified) [Seratrodast], for which the “growth AUC normalised to DMSO control” value was 1.01.

With `N[C@@H](C(=O)N[C@@H]1C(=O)N2C(C(=O)O)=C(Cl)CC[C@H]12)c1ccccc1` [Loracarbef], the “growth AUC normalised to DMSO control” value is 0.018 (active).

For the compound `Nc1nc2[nH]cc(CCc3ccc(C(=O)N[C@@H](CCC(=O)O)C(=O)O)cc3)c2c(=O)[nH]1` [Pemetrexed disodium], the “growth AUC normalised to DMSO control” value is 1.01.

As to `NC(N)=Nc1nc(CSCCN/C=N/S(=O)(=O)c2ccc(Br)cc2)cs1` [Ebrotidine], the “growth AUC normalised to DMSO control” value was 0.998.

In the case of `O=P(O)(O)C(O)(Cn1ccnc1)P(=O)(O)O` [Zoledronic acid hydrate], the “growth AUC normalised to DMSO control” value was 1.01.

In the case of `CCOC(=O)OC(C)OC1=C(C(=O)Nc2ccccn2)N(C)S(=O)(=O)c2ccccc21` (stereo unspecified) [Ampiroxicam], the “growth AUC normalised to DMSO control” value is 1.

`C[N+](C)(C)C[C@H](O)CC(=O)[O-]` [Levocarnitine]: the “growth AUC normalised to DMSO control” value is 0.998.

In the case of `C[C@H]1COc2c(N3CCN(C)CC3)c(F)cc3c(=O)c(C(=O)O)cn1c23` [Levofloxacin], the “growth AUC normalised to DMSO control” value was 0.00504 (active).

Take `CCCCCCCCCCCCCCCCCCCCCC(=O)Nc1ccn([C@@H]2O[C@H](CO)[C@@H](O)[C@@H]2O)c(=O)n1` [Enocitabine]: the “growth AUC normalised to DMSO control” value was 1.01.

On to `CC(C(=O)O)c1ccc(CC2CCCC2=O)cc1` (stereo unspecified) [Loxoprofen], for which the “growth AUC normalised to DMSO control” value is 1.01.

As to `COc1c(-c2ccc3cc(NS(C)(=O)=O)ccc3c2)cc(-n2ccc(=O)[nH]c2=O)cc1C(C)(C)C` [Dasabuvir], the “growth AUC normalised to DMSO control” value is 1.

As for `CCc1ccc(C(=O)C(C)CN2CCCCC2)cc1` (stereo unspecified) [Eperisone Hydrochloride], the “growth AUC normalised to DMSO control” value was 1.

Turning to `CC(C)(C)c1ccc(C(=O)CCCN2CCC(OC(c3ccccc3)c3ccccc3)CC2)cc1` [Ebastine], the “growth AUC normalised to DMSO control” value is 1.01.

With `O=C1CC[C@@H](C(=O)N2CSC[C@H]2C(=O)O)N1` [Pidotimod], the “growth AUC normalised to DMSO control” value was 1.
